This is part of a sample that, as a whole, favours compounds with a hit. Of some 79,000 tested, about 15% had one in any assay. Activity calls are given as the source filed them. Rule as the data show it: active = growth inhibition above about 70%; inactive = the rest.
Assays:
[1] = NCI Yeast Anticancer Drug Screen. Data for the rad52 strain (AID 147);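 also: 0% = growth of vehicle-treated control cultures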; details: S. cerevisiae rad52 mutant growth inhibition, active compounds read high
In short: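 Here a repair-compromised yeast strain receives each compound; its growth is then quantified and normalised to vehicle-only controls.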

[2] = NCI Yeast Anticancer Drug Screen. Data for the wt1 strain (AID 149);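 also: 0% = growth of vehicle-treated wt1 cultures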; details: S. cerevisiae wt1 strain (SPY 50644) growth inhibition, active compounds read high
In short: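 Vehicle-normalised growth inhibition; strain wt1; compound exposure.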

[3] = NCI Yeast Anticancer Drug Screen. Data for the rad50EPP+ strain (AID 151);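 also: 0% = growth of vehicle-treated control cultures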; details: S. cerevisiae rad50 mutant strain, active compounds read high
In short: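 Read-out is yeast growth inhibition relative to vehicle; cells used were the rad50EPP+ strain.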

[4] = NCI Yeast Anticancer Drug Screen. Data for the mgt1 strain (AID 153); details: S. cerevisiae mgt1 mutant growth inhibition, active compounds read high
In short: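 Measured: inhibition of mgt1 yeast growth by compound, normalized to vehicle-treated cultures.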

[5] = NCI Yeast Anticancer Drug Screen. Data for the rad50 strain (AID 155);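 also: 0% = growth of vehicle-only cultures of the same strain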; details: S. cerevisiae rad50 strain growth inhibition, active compounds read high
In short: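 A DNA repair-deficient yeast mutant serves as the test organism; compound-induced growth inhibition is calculated against vehicle-treated cells.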

[6] = NCI Yeast Anticancer Drug Screen. Data for the mec2-1 strain (AID 157); details: S. cerevisiae mec2-1 strain, active compounds read high
In short: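 Using mec2-1 yeast: add compound, measure growth, express inhibition versus vehicle-treated cultures.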

[7] = NCI Yeast Anticancer Drug Screen. Data for the rad14 strain (AID 159);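 also: 0% = growth of vehicle-treated control cultures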; details: S. cerevisiae rad14 strain growth inhibition, active compounds read high
In short: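 Vehicle-treated cultures served as the baseline for growth inhibition of a DNA repair-mutant yeast strain exposed to each compound.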

[8] = NCI Yeast Anticancer Drug Screen. Data for the sgs1 mgt1 strain (AID 161);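 also: 0% = growth of cultures given vehicle only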; details: S. cerevisiae sgs1 mgt1 strain, active compounds read high
In short: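 Compounds are added to genetically altered yeast, and growth is compared with cultures given vehicle alone to give percent inhibition.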

[9] = NCI Yeast Anticancer Drug Screen. Data for the CLN2oe strain (AID 163);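 also: 0% = growth of vehicle-only control cultures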; details: S. cerevisiae CLN2oe strain, active compounds read high
In short: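 Whole-cell yeast growth assay. A strain engineered for altered cell-cycle control received compound, and inhibition relative to vehicle-treated cultures was recorded.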

[10] = NCI Yeast Anticancer Drug Screen. Data for the cln2 rad14 strain (AID 165);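 also: 0% = growth equal to vehicle treated cultures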; details: S. cerevisiae cln2 rad14 strain, active compounds read high
In short: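 Yeast strain cln2 rad14, bearing defects in cell cycle control and DNA repair, serves as the test system; values reflect growth inhibition compared with vehicle.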

[11] = NCI Yeast Anticancer Drug Screen. Data for the bub3 strain (AID 167); details: S. cerevisiae bub3 mutant strain, active compounds read high
In short: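 Inhibition values come from growth of compound-treated mutant yeast normalised to vehicle-treated controls.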

[12] = NCI Yeast Anticancer Drug Screen. Data for the wt2 strain (AID 169);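 also: 0% = growth of vehicle-treated yeast cultures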; details: S. cerevisiae wt2 strain growth inhibition, active compounds read high
In short: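 Treated yeast vs. vehicle-treated yeast: growth inhibition determined.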

[13] = NCI Yeast Anticancer Drug Screen. Data for the mlh1 strain (AID 171);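 also: 0% = growth of vehicle-treated control cultures of the same strain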; details: S. cerevisiae mlh1 strain growth inhibition, active compounds read high
In short: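 A yeast strain with a defined genetic lesion serves as the test organism. Cultures receive compound or vehicle, and growth is measured.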

[14] = NCI Yeast Anticancer Drug Screen. Data for the sgs1 strain (AID 173);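 also: 0% = growth of vehicle-only control cultures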; details: S. cerevisiae sgs1 mutant, active compounds read high
In short: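 A genetically defined yeast mutant is incubated with the test compound, and its growth is compared to that of the same strain given vehicle.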

[15] = NCI Yeast Anticancer Drug Screen. Data for the mlh1 rad18 strain (AID 175); details: S. cerevisiae mlh1 rad18 strain growth inhibition, active compounds read high
In short: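 Steps: expose repair-defective yeast to compound; measure growth; express inhibition against vehicle-treated controls.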

[16] = NCI Yeast Anticancer Drug Screen. Data for the rad18 strain (AID 177); details: S. cerevisiae rad18 mutant growth inhibition, active compounds read high
In short: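 Measured value is growth inhibition of a yeast strain bearing a DNA repair alteration, referenced to vehicle-treated cells.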

[17] = at 5.0 µM (retest, dose inferred, filed as 0.5)
[18] = at 50.0 µM (retest, dose inferred, filed as 5.0)

Measured: growth inhibition

O=c1c2ccccc2nc(-c2ccccc2)n1O
active: [1]; at 33.0 µM 95% | [1]; at 100.0 µM 97% | [2]; at 33.0 µM 97% | [2]; at 100.0 µM 97% | [3]; at 33.0 µM 82% | [3]; at 100.0 µM 87% | [4]; at 11.0 µM 92% | [4]; at 33.0 µM 98% | [4]; at 100.0 µM 97% | [5]; at 11.0 µM 89% | [5]; at 33.0 µM 97% | [5]; [18] 99% | [5]; at 50.0 µM 99% | [5]; at 100.0 µM 98% | [6]; at 33.0 µM 96% | [6]; [18] 99% | [6]; at 50.0 µM 98.2% | [6]; at 100.0 µM 97% | [7]; at 11.0 µM 97% | [7]; at 33.0 µM 99% | [7]; at 100.0 µM 98% | [8]; [18] 99% | [8]; at 50.0 µM 98.8% | [9]; at 33.0 µM 86% | [9]; at 100.0 µM 88% | [10]; [18] 96% | [10]; at 50.0 µM 97% | [11]; at 11.0 µM 78% | [11]; at 33.0 µM 95% | [11]; [18] 99% | [11]; at 50.0 µM 97.9% | [11]; at 100.0 µM 95% | [12]; at 11.0 µM 96% | [12]; at 33.0 µM 98% | [12]; at 100.0 µM 98% | [13]; at 11.0 µM 95% | [13]; at 33.0 µM 98% | [13]; at 100.0 µM 98% | [14]; at 11.0 µM 93% | [14]; at 33.0 µM 97% | [14]; at 100.0 µM 97% | [15]; [18] 99% | [15]; at 50.0 µM 98.5% | [16]; at 11.0 µM 89% | [16]; at 33.0 µM 97% | [16]; at 100.0 µM 97%
inactive: [1]; at 1.2 µM 16% | [1]; at 3.7 µM 19% | [1]; at 11.0 µM 62% | [2]; at 1.2 µM 12% | [2]; at 3.7 µM 15% | [2]; at 11.0 µM 63% | [3]; at 1.2 µM 3% | [3]; at 3.7 µM 3% | [3]; at 11.0 µM 16% | [4]; at 1.2 µM 31% | [4]; at 3.7 µM 26% | [5]; at 1.2 µM 36% | [5]; at 3.7 µM 39% | [5]; [17] 45% | [6]; at 1.2 µM 18% | [6]; at 3.7 µM 16% | [6]; [17] 14% | [6]; at 11.0 µM 55% | [7]; at 1.2 µM 51% | [7]; at 3.7 µM 59% | [8]; [17] 66% | [9]; at 1.2 µM 1% | [9]; at 3.7 µM 9% | [9]; at 11.0 µM 29% | [10]; [17] -11% | [11]; at 1.2 µM 12% | [11]; at 3.7 µM 18% | [11]; [17] 43% | [12]; at 1.2 µM 24% | [12]; at 3.7 µM 55% | [13]; at 1.2 µM 50% | [13]; at 3.7 µM 48% | [14]; at 1.2 µM 32% | [14]; at 3.7 µM 48% | [15]; [17] 55% | [16]; at 1.2 µM 39% | [16]; at 3.7 µM 35%

CCOC(=O)C(Br)C(Br)c1ccccc1Cl (stereo unspecified)
inactive: [1]; at 1.2 µM 6% | [1]; at 3.7 µM 23% | [2]; at 1.2 µM -4% | [2]; at 3.7 µM 7% | [2]; at 11.0 µM 46% | [3]; at 1.2 µM 24% | [3]; at 3.7 µM 62% | [4]; at 1.2 µM 0% | [4]; at 3.7 µM 14% | [4]; at 11.0 µM 61% | [5]; at 1.2 µM 5% | [5]; at 3.7 µM 17% | [5]; [17] 23% | [5]; at 11.0 µM 68% | [6]; at 1.2 µM 0% | [6]; at 3.7 µM 12% | [6]; [17] 30% | [6]; at 11.0 µM 47% | [7]; at 1.2 µM 0% | [7]; at 3.7 µM 10% | [7]; at 11.0 µM 47% | [8]; [17] 46% | [9]; at 1.2 µM -2% | [9]; at 3.7 µM 3% | [9]; at 11.0 µM 47% | [10]; [17] 13% | [11]; at 1.2 µM -1% | [11]; at 3.7 µM 7% | [11]; [17] 22% | [11]; at 11.0 µM 47% | [12]; at 1.2 µM -2% | [12]; at 3.7 µM 22% | [13]; at 1.2 µM 9% | [13]; at 3.7 µM 23% | [14]; at 1.2 µM 10% | [14]; at 3.7 µM 34% | [15]; [17] 39% | [16]; at 1.2 µM 10% | [16]; at 3.7 µM 29%
active: [1]; at 11.0 µM 83% | [1]; at 33.0 µM 99% | [1]; at 100.0 µM 99% | [2]; at 33.0 µM 99% | [2]; at 100.0 µM 99% | [3]; at 11.0 µM 96% | [3]; at 33.0 µM 99% | [3]; at 100.0 µM 99% | [4]; at 33.0 µM 99% | [4]; at 100.0 µM 99% | [5]; at 33.0 µM 99% | [5]; [18] 99% | [5]; at 50.0 µM 99.7% | [5]; at 100.0 µM 99% | [6]; at 33.0 µM 99% | [6]; [18] 100% | [6]; at 50.0 µM 99.8% | [6]; at 100.0 µM 99% | [7]; at 33.0 µM 98% | [7]; at 100.0 µM 99% | [8]; [18] 99% | [8]; at 50.0 µM 99.8% | [9]; at 33.0 µM 99% | [9]; at 100.0 µM 99% | [10]; [18] 99% | [10]; at 50.0 µM 99.4% | [11]; at 33.0 µM 98% | [11]; [18] 99% | [11]; at 50.0 µM 99.8% | [11]; at 100.0 µM 99% | [12]; at 11.0 µM 93% | [12]; at 33.0 µM 99% | [12]; at 100.0 µM 99% | [13]; at 11.0 µM 92% | [13]; at 33.0 µM 99% | [13]; at 100.0 µM 99% | [14]; at 11.0 µM 94% | [14]; at 33.0 µM 99% | [14]; at 100.0 µM 99% | [15]; [18] 99% | [15]; at 50.0 µM 99.5% | [16]; at 11.0 µM 89% | [16]; at 33.0 µM 99% | [16]; at 100.0 µM 99%

Cc1c(C)c(C)c(CSC(=N)N)c(C)c1C
inactive: [1]; at 1.2 µM -23% | [1]; at 3.7 µM -17% | [1]; at 11.0 µM -12% | [1]; at 33.0 µM 36% | [2]; at 1.2 µM -29% | [2]; at 3.7 µM -32% | [2]; at 11.0 µM -30% | [2]; at 33.0 µM 8% | [3]; at 1.2 µM -55% | [3]; at 3.7 µM -53% | [3]; at 11.0 µM -79% | [3]; at 33.0 µM -59% | [4]; at 1.2 µM -52% | [4]; at 3.7 µM -50% | [4]; at 11.0 µM -50% | [4]; at 33.0 µM 6% | [5]; at 1.2 µM -13% | [5]; at 3.7 µM -10% | [5]; [17] 46% | [5]; at 11.0 µM -9% | [5]; at 33.0 µM 51% | [6]; at 1.2 µM -74% | [6]; at 3.7 µM -78% | [6]; [17] 54% | [6]; at 11.0 µM -69% | [6]; at 33.0 µM 31% | [7]; at 1.2 µM -31% | [7]; at 3.7 µM -27% | [7]; at 11.0 µM -12% | [8]; [17] -4% | [9]; at 1.2 µM -22% | [9]; at 3.7 µM -18% | [9]; at 11.0 µM -14% | [9]; at 33.0 µM 59% | [10]; [17] 8% | [11]; at 1.2 µM -23% | [11]; at 3.7 µM -9% | [11]; [17] 35% | [11]; at 11.0 µM -10% | [11]; at 33.0 µM 55%
active: [1]; at 100.0 µM 98% | [2]; at 100.0 µM 98% | [3]; at 100.0 µM 96% | [4]; at 100.0 µM 98% | [5]; [18] 81% | [5]; at 50.0 µM 91.8% | [5]; at 100.0 µM 99% | [6]; [18] 86% | [6]; at 50.0 µM 93.5% | [6]; at 100.0 µM 98% | [7]; at 33.0 µM 85% | [7]; at 100.0 µM 98% | [8]; [18] 100% | [8]; at 50.0 µM 93.3% | [9]; at 100.0 µM 99% | [10]; [18] 100% | [10]; at 50.0 µM 86.1% | [11]; [18] 99% | [11]; at 50.0 µM 83.2% | [11]; at 100.0 µM 98%

— PubChem BioAssay (NCI)
